Spn PMK inh – inhibitors of Streptococcus pneumoniae phosphomevalonate kinase; purified PMK, PK/LDH-coupled NADH absorbance 340 nm; inhibition, % at 10 µM; 65,000 tested, 0.49% active;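 active = top-ranked compounds by inhibition in the single 10 µM screen, taking a fixed number of the strongest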;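 also: 0% = full reaction with DMSO carrier and 100% = background rate without enzyme reaction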
NADH enzymes – inhibition of NAD/NADH coupling enzymes, library profiling; coupled PK/LDH NADH assays, four targets; IC50, µM (titrated, usually from 10 µM), for inactives: at the top dose inhibition; 65,000 tested, 0.02% active; AID 774;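 active = single-dose screening hits from any of four coupled enzyme assays that gave an IC50 when retested across doses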;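 also: the DPM-DC format reads NADH fluorescence rather than 340 nm absorbance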
Spn MK inh – blocks S. pneumoniae mevalonate kinase | 65,000 tested, 0.48% active | inhibition, % at 10 µM | purified MK, PK/LDH-coupled NADH absorbance 340 nm;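 active = ranked among the strongest by inhibition in the single 10 µM screen, a fixed top-ranked set picked for dose follow-up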
Fluor 339 460 – intrinsic fluorescence of library compounds, ex339/em460 – biochemical, MLSMR library, data from DPM-DC assay, artefact control, profiling panel; compound autofluorescence, ex339/em460 nm, NADH buffer; active compounds read high; 1 = no-compound wells, NADH background; AID 709; 65,000 tested, 5.5% active; fluorescence fold increase at 10 µM;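 active = at 10 µM, mean starting fluorescence two-fold or more over control wells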;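 also: signal is the first read of a kinetic run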
Abs 340nm – compound absorbs light at 340 nm | compound absorbance at 340 nm, fold over control | fold change at 10 µM | 65,000 tested, under 10 active | AID 708;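 active = at 10 µM dose, initial 340 nm absorbance at least 2 fold that of control wells; inactive = change under 2 fold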;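 also: initial absorbance extrapolated from kinetic A340 decline of NADH oxidation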
DPM-DC inhibit – S. pneumoniae DPM-DC inhibition | purified DPM-DC, PK/LDH coupled NADH fluorescence | calls only at 10 µM | 65,000 tested, 0.49% active;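 active = the 320 compounds with the highest percent inhibition in the single-dose primary screen, excluding strongly autofluorescent ones, cut at about 32% in these data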;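 also: kinetic rate of NADH fluorescence loss reporting ADP formed by the decarboxylase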
The depositor's hits bear a star; i = inactive; / = no result shown; + = active, no number. Compounds with a hit are over-represented: about 6.5% of the library has one in this group of screens.

SMILES | Spn PMK inh | NADH enzymes | Spn MK inh | Fluor 339 460 | Abs 340nm | DPM-DC inhibit
COc1ccc2c(C(F)(F)F)cc(=O)oc2c1C | 3.0 | 2.0% | 11.0 | 2.93* | 1.04 | /
O=C(NCCCn1ccnc1)C(Cc1ccccc1)N1C(=O)c2ccccc2C1=O (stereo not given) | 2.0 | 3.0% | 8.0 | 1.06 | 1.01 | i
CN(C)c1ccc(-c2nnn(CC(=O)N3c4ccccc4CCc4ccccc43)n2)cc1 | 0.0 | 0.0% | 0.0 | 2.61* | 1.07 | i
COc1ccc(CCNc2oc(-c3ccccc3OC)nc2C#N)cc1OC | 15.0 | 15.0% | 14.0 | 3.93* | 1.04 | /
CC(=O)c1ccc(Nc2ncnc3c2oc2ccccc23)cc1 | 8.0 | 5.0% | 8.0 | 1.48 | 1.13 | i
O=C(Cn1nnc(-c2ccccc2NC(=O)c2cccs2)n1)Nc1ccccc1 | 15.0 | 13.0% | 11.0 | 2.44* | 0.99 | i
NC(=O)c1c(C(F)(F)F)cc(-c2ccccc2)nc1NCCO | 9.0 | 8.0% | 7.0 | 3.74* | 1.09 | /
O=C(CN1CCC(O)(c2ccc3c(c2)OCO3)CC1)OC1CCCCC1 | 13.0 | 3.0% | 6.0 | 1.04 | 0.97 | i
N=c1c(C(=O)NC2CCCC2)cc2c(=O)n3ccccc3nc2n1C1CCCC1 | 12.0 | 6.0% | 0.0 | 5.21* | 1.02 | /
N#Cc1nc(-c2ccco2)oc1NCCN1CCOCC1 | 13.0 | 17.0% | 10.0 | 2.98* | 1.03 | i
O=c1c[n+]([O-])c2ccccc2n1OCc1c(F)cccc1F | 12.0* | 6.0% | 8.0 | 1.26 | 1.12 | i
CCOc1ccc(S(=O)(=O)Nc2ccccc2C(=O)Nc2ccccc2N2CCOCC2)cc1 | 10.0 | 2.0% | 1.0 | 1.03 | 0.99 | i
Cc1[nH]n2c(=O)cc(C(C)(C)C)nc2c1-c1ccccc1 | 13.0 | 16.0% | 12.0 | 2.34* | 1 | i
CCN(Cc1cc2cc(OC)ccc2[nH]c1=O)C(=O)Cc1ccc(OC)cc1 | 3.0 | 1.0% | 6.0 | 2.42* | 1.04 | i
Cc1cccc(C2Nc3ccccc3C(=O)N2CCc2ccccc2)n1 (stereo not given) | 7.0 | 7.0% | 7.0 | 2.18* | 1.03 | /
COCCn1c(=S)[nH]c2ccc(N(C)C)cc2c1=O | 13.0 | 14.0% | 3.0 | 3.81* | 1.14 | i
CC(=O)c1ccc(N2C(=O)NC3(CCCCC3)C2=O)cc1 | 19.0 | 8.0% | 5.0 | 1.08 | 0.98 | i
COc1cc(-c2nnc(SCC#CCO)o2)cc(OC)c1OC | 9.0 | 5.0% | 6.0 | 1.13 | 1.03 | i
CCCc1nc2oc3c(NCc4ccccn4)ncnc3c2c2c1COC(C)(C)C2 | 5.0 | 9.0% | 4.0 | 2.66* | 1.03 | i
Nc1nc(-c2cccs2)c(NC(=O)c2ccccc2)s1 | 12.0 | 6.0% | 5.0 | 1.05 | 1.04 | i
Cc1cc(C)n2c(Br)c(CSc3nc4ccccc4o3)nc2n1 | 7.0 | 9.0% | 0.0 | 2.63* | 1.06 | i
O=C(CN1CCCC1)Nc1ccc(-c2nc3cc(NC(=O)CN4CCCC4)ccc3o2)cc1 | 9.0 | 12.0% | 14.0 | 3.71* | 1.26 | /
CCCC(=O)NCCCc1nc2ccccc2n1C(C)C | 0.0 | 2.0% | 5.0 | 1.12 | 1.02 | i
CCOc1ccc2[nH]c(=O)c(C(c3nnnn3Cc3ccco3)N3CCCC(C)C3)cc2c1 (stereo not given) | 6.0 | 8.0% | 6.0 | 2.17* | 1.06 | i
c1ccc2c(c1)oc1c(NCCCn3ccnc3)ncnc12 | 4.0 | 2.0% | 2.0 | 1.09 | 1.05 | i
SMILES | Spn PMK inh | NADH enzymes | Spn MK inh | Fluor 339 460 | Abs 340nm | DPM-DC inhibit
CCCCCN=Cc1c(C)[nH]n(-c2nc3ccccc3s2)c1=O | 6.0 | 4.0% | 7.0 | 1.07 | 1.04 | i
Cc1cc(-c2ccccc2)c(C#N)c(N)n1 | 8.0 | 4.0% | 10.0 | 2.41* | 1.02 | /
CCCSc1nnc(Cn2c(=O)sc3ccccc32)n1C | 0.0 | 2.0% | 5.0 | 1.1 | 1.09 | i
O=C(c1cc2c(=O)n3ccccc3nc2s1)N1CCOCC1 | 19.0 | 10.0% | 0.0 | 4.93* | 1.09 | /
N#Cc1c(C(F)(F)F)cc(C2CC2)[nH]c1=O | 7.0 | 5.0% | 3.0 | 2.15* | 1.08 | /
CN1CCN(Cc2nc3c(c(=O)n(C)c(=O)n3C)n2Cc2ccccc2Cl)CC1 | 2.0 | 2.0% | 5.0 | 1.04 | 0.98 | i
COc1ccc(CN2CCCC(C(=O)N3CCCC3)C2)cc1 (stereo not given) | 10.0 | 3.0% | 0.0 | 1.06 | 1.03 | i
O=C1NCN(c2ccccc2)C12CCN(c1nnnn1-c1ccccc1)CC2 | 14.0 | 5.0% | 1.0 | 1.11 | 1.03 | i
COc1ccc(CCC(=O)NC2=NCCS2)cc1OC | 12.0 | 4.0% | 0.0 | 0.98 | 1.01 | i
Cc1ccccc1OCCCCc1c(C)n[nH]c1C | 31.0* | 15.0% | 7.0 | 1.07 | 1.01 | i
COc1ccc(-c2nc(C(N)=O)c3[nH]c(=O)n(-c4cccc(Cl)c4)c3n2)cc1OC | 11.0 | 1.0% | 1.0 | 1.08 | 1.01 | i
COc1nc(-c2ccc(C)cc2)ccc1-c1noc(-c2cccnc2)n1 | 15.0 | 8.0% | 0.0 | 3.5* | 1.04 | /
CCN1CCN(S(=O)(=O)c2ccc(S(=O)(=O)N(CC)Cc3ccccc3)cc2)CC1 | 0.0 | 3.0% | 6.0 | 1.05 | 1 | i
CCCC1C(C#N)=C(N)Oc2n[nH]c(C(C)(C)C)c21 (stereo not given) | 9.0 | 3.0% | 10.0 | 1.02 | 0.99 | i
CC(C)/C=C1\CCCCC1N(C)C(=O)NC(C)C (stereo not given) | 0.0 | 3.0% | 8.0 | 1.13 | 0.99 | i
CC1(C)CC(=O)C(C(C2=C(O)CC(C)(C)CC2=O)c2cccc(O)c2)C(=O)C1 (stereo not given) | 29.0* | 10.0% | 0.0 | 1.09 | 1.05 | i
O=C(Nc1ccc(OC(F)(F)F)cc1)c1cnc2n(c1=O)CCS2 | 6.0 | 4.0% | 5.0 | 1.09 | 0.96 | i
COc1ccc(N2CCN(C(=O)CCNS(=O)(=O)c3ccc(Br)s3)CC2)cc1 | 9.0 | 2.0% | 3.0 | 1.03 | 0.99 | i
N#CCCCCN1c2cccc3cccc(c23)S1(=O)=O | 10.0 | 5.0% | 0.0 | 3.74* | 1.03 | /
Cc1cccn2c(=O)c3cc(C(=O)N4c5ccccc5CC4C)n(C)c3nc12 (stereo not given) | 13.0 | 7.0% | 4.0 | 1.9 | 1.03 | i
COc1ccc(-c2oc3ncnc(NCCN4CCOCC4)c3c2-c2ccc(OC)cc2)cc1 | 8.0 | 9.0% | 9.0 | 3.8* | 1.07 | /
Cc1cc(C)c2c(=O)n(CC(=O)N3CCC(Cc4ccccc4)CC3)sc2n1 | 7.0 | 12.0% | 19.0 | 1.23 | 0.99 | +
Nc1cc(C(F)(F)F)ccc1C(=O)O | 19.0 | 10.0% | 0.0 | 2.13* | 1.07 | /
CN1CCN(C(=O)Nc2cccc3ccccc23)CC1 | 0.0 | 1.0% | 1.0 | 2.08* | 1.04 | /
CCCCC(SCC(=O)Nc1ccccc1)C(=O)O (stereo not given) | 10.0 | 3.0% | 0.0 | 1.09 | 1.06 | i
O=C(CSc1nnc2scc(-c3ccccc3)n12)N1CCN(Cc2ccccc2)CC1 | 12.0 | 2.0% | 3.0 | 1.06 | 1 | i
CCc1nc(Nc2ccncc2)c2oc3ccccc3c2n1 | 8.0 | 15.0% | 17.0 | 2.04* | 1.21 | i
O=C(CSc1ncnc2c1oc1ccccc12)NCc1ccco1 | 11.0 | 4.0% | 6.0 | 1.05 | 0.99 | i
CC(=O)c1ccc(N2CCN(c3ccc(C(F)(F)F)cn3)CC2)cc1 | 40.0* | 17.0% | 10.0 | 1.19 | 1.09 | i

Screens from PubChem BioAssay.
